# Assays:
# Test in all cases: DAPPL (digital affinity profiling via proximity ligation, sequencing); 10 mM Tris-HCl pH 7.5, 50 mM NaCl, 1 mM DTT, 4% glycerol, room temperature, 30 min; GST-TFs on glutathione beads, 16-mer random dsDNA library, 0.1% formaldehyde crosslink after washing; high values mean tight binding
# Conditions in all cases: protein: recombinant; tags: N-terminal GST; dsDNA, one strand shown
# [1] = target: T1, ERF (Homo sapiens, UniProt P50548 1-548)
# T1 sequence: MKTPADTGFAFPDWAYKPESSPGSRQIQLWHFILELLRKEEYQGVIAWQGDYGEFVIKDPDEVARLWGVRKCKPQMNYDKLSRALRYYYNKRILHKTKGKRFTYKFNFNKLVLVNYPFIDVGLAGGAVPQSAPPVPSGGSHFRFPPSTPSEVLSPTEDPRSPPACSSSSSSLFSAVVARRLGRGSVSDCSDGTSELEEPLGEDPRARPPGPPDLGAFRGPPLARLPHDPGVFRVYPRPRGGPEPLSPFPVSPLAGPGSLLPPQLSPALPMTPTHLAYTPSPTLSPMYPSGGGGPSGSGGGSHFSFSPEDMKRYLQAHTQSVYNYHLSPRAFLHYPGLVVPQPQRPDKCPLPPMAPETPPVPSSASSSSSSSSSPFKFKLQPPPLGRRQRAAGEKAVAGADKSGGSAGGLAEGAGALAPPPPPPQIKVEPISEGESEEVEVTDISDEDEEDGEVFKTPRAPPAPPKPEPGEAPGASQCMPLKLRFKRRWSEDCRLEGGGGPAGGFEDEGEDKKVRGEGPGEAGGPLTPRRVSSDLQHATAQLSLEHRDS
# In short: (§1)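 Pools of DNA-barcoded human transcription factors, expressed in yeast as GST fusions on glutathione beads and combined with a tag-only sample, were incubated with 200 nmole of a 16-mer random double-stranded DNA library. Incubation took 30 min at room temperature in Tris/NaCl/DTT/glycerol buffer and was followed by washing, 0.1% formaldehyde crosslinking, proximity ligation (BsaI/T4 ligase, 1 h, 37 °C), PCR amplification and sequencing on an Illumina NextSeq500. Binding signal is the ratio of a hexamer's read frequency for a factor to its frequency for the tag-only sample.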
# [2] = target: T2, ETV3L (Homo sapiens, UniProt Q6ZN32 1-361)
# T2 sequence: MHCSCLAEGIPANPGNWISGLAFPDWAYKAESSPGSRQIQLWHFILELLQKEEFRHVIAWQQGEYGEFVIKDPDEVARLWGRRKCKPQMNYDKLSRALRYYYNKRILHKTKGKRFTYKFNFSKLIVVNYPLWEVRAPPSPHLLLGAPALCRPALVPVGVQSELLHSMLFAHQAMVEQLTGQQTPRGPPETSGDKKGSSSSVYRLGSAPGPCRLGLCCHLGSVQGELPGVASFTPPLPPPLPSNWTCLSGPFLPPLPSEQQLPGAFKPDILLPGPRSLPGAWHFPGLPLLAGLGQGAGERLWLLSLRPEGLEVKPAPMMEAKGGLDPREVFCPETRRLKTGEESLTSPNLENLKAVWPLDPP
# In short: as §1
# [3] = target: T3, ETS2 (Homo sapiens, UniProt P15036 1-469)
# T3 sequence: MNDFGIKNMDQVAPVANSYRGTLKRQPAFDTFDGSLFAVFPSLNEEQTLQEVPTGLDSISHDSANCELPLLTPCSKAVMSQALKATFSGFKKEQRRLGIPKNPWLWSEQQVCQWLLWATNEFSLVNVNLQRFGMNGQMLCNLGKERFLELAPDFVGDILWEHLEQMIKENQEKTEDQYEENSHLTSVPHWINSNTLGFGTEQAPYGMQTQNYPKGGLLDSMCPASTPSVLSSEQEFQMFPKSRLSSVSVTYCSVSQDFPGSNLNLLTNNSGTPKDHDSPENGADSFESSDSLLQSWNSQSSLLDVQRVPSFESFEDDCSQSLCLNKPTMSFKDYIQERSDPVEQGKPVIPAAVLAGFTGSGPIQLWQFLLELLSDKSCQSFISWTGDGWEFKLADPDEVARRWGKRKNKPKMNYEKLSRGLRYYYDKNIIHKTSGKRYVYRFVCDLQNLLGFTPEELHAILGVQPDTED
# In short: as §1
# [4] = target: T4, SPDEF (Homo sapiens, UniProt O95238 1-335)
# T4 sequence: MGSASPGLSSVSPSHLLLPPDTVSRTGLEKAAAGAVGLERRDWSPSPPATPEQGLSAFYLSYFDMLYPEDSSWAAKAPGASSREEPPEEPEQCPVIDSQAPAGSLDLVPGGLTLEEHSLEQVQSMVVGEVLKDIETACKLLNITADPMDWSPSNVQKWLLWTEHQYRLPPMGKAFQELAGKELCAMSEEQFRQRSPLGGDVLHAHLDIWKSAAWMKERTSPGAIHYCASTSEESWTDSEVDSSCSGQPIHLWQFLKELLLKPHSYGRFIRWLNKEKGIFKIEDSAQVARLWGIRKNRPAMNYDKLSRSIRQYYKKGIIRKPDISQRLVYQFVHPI
# In short: as §1
# [5] = target: T5, ETV7 (Homo sapiens, UniProt Q9Y603 1-341)
# T5 sequence: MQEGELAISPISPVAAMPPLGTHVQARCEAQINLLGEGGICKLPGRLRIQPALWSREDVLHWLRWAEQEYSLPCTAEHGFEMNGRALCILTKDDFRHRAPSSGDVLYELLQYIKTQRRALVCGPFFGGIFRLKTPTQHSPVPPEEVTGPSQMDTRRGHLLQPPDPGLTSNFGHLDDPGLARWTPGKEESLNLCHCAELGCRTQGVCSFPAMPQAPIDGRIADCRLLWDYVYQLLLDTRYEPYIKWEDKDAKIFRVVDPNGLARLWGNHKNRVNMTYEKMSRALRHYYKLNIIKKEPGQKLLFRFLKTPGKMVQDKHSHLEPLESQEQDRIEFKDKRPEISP
# In short: as §1
# [6] = target: T6, ELF5 (Homo sapiens, UniProt Q9UKW6-2 1-255)
# T6 sequence: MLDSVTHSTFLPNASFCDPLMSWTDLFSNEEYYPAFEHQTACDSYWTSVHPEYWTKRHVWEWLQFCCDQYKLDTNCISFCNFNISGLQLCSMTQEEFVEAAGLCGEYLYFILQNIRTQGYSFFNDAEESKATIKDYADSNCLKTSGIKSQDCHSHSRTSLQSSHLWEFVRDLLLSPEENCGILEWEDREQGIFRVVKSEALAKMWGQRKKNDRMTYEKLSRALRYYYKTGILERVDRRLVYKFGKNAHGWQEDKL
# In short: as §1
# [7] = target: T7, ETV3 (Homo sapiens, UniProt P41162-2 1-143)
# T7 sequence: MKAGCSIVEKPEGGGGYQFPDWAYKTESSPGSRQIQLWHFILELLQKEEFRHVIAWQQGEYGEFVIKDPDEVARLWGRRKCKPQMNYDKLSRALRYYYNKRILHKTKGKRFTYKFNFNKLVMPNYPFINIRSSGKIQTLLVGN
# In short: as §1
# [8] = target: ETV6 (Homo sapiens, UniProt P41212 1-452)
# In short: as §1
# ETV6, sequence (P41212 whole entry): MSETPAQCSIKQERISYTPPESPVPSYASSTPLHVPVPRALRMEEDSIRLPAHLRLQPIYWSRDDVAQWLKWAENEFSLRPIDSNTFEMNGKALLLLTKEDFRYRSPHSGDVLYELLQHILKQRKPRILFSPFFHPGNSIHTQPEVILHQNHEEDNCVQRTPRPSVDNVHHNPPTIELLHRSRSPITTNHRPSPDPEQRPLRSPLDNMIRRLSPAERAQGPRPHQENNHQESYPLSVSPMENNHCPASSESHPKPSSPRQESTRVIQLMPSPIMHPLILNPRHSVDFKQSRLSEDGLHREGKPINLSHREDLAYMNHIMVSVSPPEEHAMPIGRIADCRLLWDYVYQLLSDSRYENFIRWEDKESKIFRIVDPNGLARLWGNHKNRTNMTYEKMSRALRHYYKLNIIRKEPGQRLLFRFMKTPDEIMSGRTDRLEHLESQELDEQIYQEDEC
sequence,measurement,setting,value
CTTCAG,binding signal,[1],"1.27 fold enrichment (6-mer frequency, TF over GST control)"
same,binding signal,[2],"1.26 fold enrichment (6-mer frequency, TF over GST control)"
same,binding signal,[3],"1.33 fold enrichment (6-mer frequency, TF over GST control)"
same,binding signal,[4],"1.34 fold enrichment (6-mer frequency, TF over GST control)"
same,binding signal,[5],"1.29 fold enrichment (6-mer frequency, TF over GST control)"
same,binding signal,[6],"1.35 fold enrichment (6-mer frequency, TF over GST control)"
same,binding signal,[7],"1.17 fold enrichment (6-mer frequency, TF over GST control)"
same,binding signal,[8],"1.37 fold enrichment (6-mer frequency, TF over GST control)"
ATGTTC,binding signal,[1],"1.27 fold enrichment (6-mer frequency, TF over GST control)"
same,binding signal,[2],"1.31 fold enrichment (6-mer frequency, TF over GST control)"
same,binding signal,[3],"1.25 fold enrichment (6-mer frequency, TF over GST control)"
same,binding signal,[4],"1.3 fold enrichment (6-mer frequency, TF over GST control)"
same,binding signal,[5],"1.3 fold enrichment (6-mer frequency, TF over GST control)"
same,binding signal,[6],"1.32 fold enrichment (6-mer frequency, TF over GST control)"
same,binding signal,[7],"1.34 fold enrichment (6-mer frequency, TF over GST control)"
same,binding signal,[8],"1.18 fold enrichment (6-mer frequency, TF over GST control)"
AATTGC,binding signal,[1],"1.43 fold enrichment (6-mer frequency, TF over GST control)"
same,binding signal,[2],"1.35 fold enrichment (6-mer frequency, TF over GST control)"
same,binding signal,[3],"1.37 fold enrichment (6-mer frequency, TF over GST control)"
same,binding signal,[4],"1.27 fold enrichment (6-mer frequency, TF over GST control)"
same,binding signal,[5],"1.38 fold enrichment (6-mer frequency, TF over GST control)"
same,binding signal,[6],"1.38 fold enrichment (6-mer frequency, TF over GST control)"
same,binding signal,[7],"1.35 fold enrichment (6-mer frequency, TF over GST control)"
same,binding signal,[8],"1.43 fold enrichment (6-mer frequency, TF over GST control)"
TCTTTC,binding signal,[1],"1.33 fold enrichment (6-mer frequency, TF over GST control)"
same,binding signal,[2],"1.39 fold enrichment (6-mer frequency, TF over GST control)"
same,binding signal,[3],"1.43 fold enrichment (6-mer frequency, TF over GST control)"
same,binding signal,[4],"1.44 fold enrichment (6-mer frequency, TF over GST control)"
same,binding signal,[5],"1.27 fold enrichment (6-mer frequency, TF over GST control)"
same,binding signal,[6],"1.48 fold enrichment (6-mer frequency, TF over GST control)"
same,binding signal,[7],"1.44 fold enrichment (6-mer frequency, TF over GST control)"
same,binding signal,[8],"1.38 fold enrichment (6-mer frequency, TF over GST control)"
ACTGAT,binding signal,[1],"1.26 fold enrichment (6-mer frequency, TF over GST control)"
same,binding signal,[2],"1.25 fold enrichment (6-mer frequency, TF over GST control)"
same,binding signal,[3],"1.28 fold enrichment (6-mer frequency, TF over GST control)"
same,binding signal,[4],"1.1 fold enrichment (6-mer frequency, TF over GST control)"
same,binding signal,[5],"1.13 fold enrichment (6-mer frequency, TF over GST control)"
same,binding signal,[6],"1.22 fold enrichment (6-mer frequency, TF over GST control)"
same,binding signal,[7],"1.25 fold enrichment (6-mer frequency, TF over GST control)"
same,binding signal,[8],"1.2 fold enrichment (6-mer frequency, TF over GST control)"
ATTATA,binding signal,[1],"1.3 fold enrichment (6-mer frequency, TF over GST control)"
same,binding signal,[2],"1.33 fold enrichment (6-mer frequency, TF over GST control)"
same,binding signal,[3],"1.37 fold enrichment (6-mer frequency, TF over GST control)"
same,binding signal,[4],"1.23 fold enrichment (6-mer frequency, TF over GST control)"
same,binding signal,[5],"1.37 fold enrichment (6-mer frequency, TF over GST control)"
same,binding signal,[6],"1.24 fold enrichment (6-mer frequency, TF over GST control)"
same,binding signal,[7],"1.28 fold enrichment (6-mer frequency, TF over GST control)"
same,binding signal,[8],"1.3 fold enrichment (6-mer frequency, TF over GST control)"
AACATA,binding signal,[1],"1.32 fold enrichment (6-mer frequency, TF over GST control)"
same,binding signal,[2],"1.24 fold enrichment (6-mer frequency, TF over GST control)"
same,binding signal,[3],"1.23 fold enrichment (6-mer frequency, TF over GST control)"
same,binding signal,[4],"1.19 fold enrichment (6-mer frequency, TF over GST control)"
same,binding signal,[5],"1.31 fold enrichment (6-mer frequency, TF over GST control)"
same,binding signal,[6],"1.3 fold enrichment (6-mer frequency, TF over GST control)"
same,binding signal,[7],"1.27 fold enrichment (6-mer frequency, TF over GST control)"
same,binding signal,[8],"1.27 fold enrichment (6-mer frequency, TF over GST control)"
